# High-throughput results (PubChem)
# In the library only some 7.9% were active in any assay of this set; here they are far more common.
# HCMV inh = blocks human cytomegalovirus replication; activity change, negative = inhibition, % at 57.5 µM; HFF cells, HCMV-luciferase reporter, 72 h; hits give low values; 4.5% of 410,000 active; in the data active means activity change below about -60%; inconclusive means no clear call, values can overlap the other calls; inactive means above about -39%
#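 Screen run at 2 compound doses on HFFs infected with reporter HCMV, MOI 1 PFU/cell. Luciferase activity from cell lysates at 72 h post infection gave inhibition relative to buffer-only and Salinomycin wells.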
# FMDV antiviral = blocks foot and mouth disease virus; Potency, µM (doses to about 57.9 µM), for inactives: at the highest dose activity change, negative = inhibition, actives largely listed as inhibitors; 1.2% of 410,000 active; FMDV antiviral cell-based qHTS; AID 1159524; calls by dose curve; tested in HEK293T cells; further: read-out not given here; potency means the concentration at half of the fitted maximal effect; nearly all actives have a fitted effect of over 45% in size
# LASV entry inh = inhibitors of Lassa virus binding or cell entry; AID 540256; Lassa virus pseudotype entry inhibition, cell reporter; Potency, µM (doses to about 37.9 µM), for inactives: at the top dose activity change, negative = inhibition, hits mostly inhibitors; 1.2% of 300,000 active; calls by dose curve; tested in HEK293 cells; further: potency means the concentration at half of the fitted maximal effect; nearly all actives have a fitted effect of over 50% in size
# HCV inhibitor = blocks hepatitis C virus. Huh7.5.1 HCVcc-Cre infection, luciferase reporter, 44 h. Potency, µM (highest dose often 41.8 µM), inactives show at the top dose activity change, negative = inhibition, usual class: inhibitors. 3.4% of 340,000 active. AID 651820; active means well fitted inhibition curve with a large enough effect; inconclusive means small, poorly fitted or top-dose-only effect, or another doubt; inactive means no such curve, though single readings can be large or run the other way; further: potency means the concentration at half of the fitted maximal effect
#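 Infectious HCVcc-Cre (~0.5 moi) was added to cells just after compound, with cells seeded 4 h earlier at 1,000 per well. Luciferase activity after 44 h culture reported infection; substrate was incubated 15 min at room temperature before reading.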
# Marburg entry inh = Marburg virus entry inhibition | Marburg virus pseudotyped entry inhibition, cell reporter | Potency, µM (series often up to 37.8 µM), without a hit: at the top dose activity change, negative = inhibition, most hits filed as inhibitors | 1.8% of 300,000 active | AID 540276; calls by dose curve; tested in HEK293 cells; further: potency means the concentration at half of the fitted maximal effect
# Active calls of the source: *; ? = inconclusive; · = no result shown; ! = a repeat was not active; [ ] = dose if it differs, or a comment. On the % scale 0 is the no-effect control and ±100 the full control effect.
SMILES,HCMV inh,FMDV antiviral,LASV entry inh,HCV inhibitor,Marburg entry inh
COc1ccc(-c2coc3c(C(=O)NCc4ccc(OC)c(OC)c4)cccc23)c(C)c1,-75*,?,·,·,·
CN(C)c1cccc(C(=O)Nc2nc3ccccc3[nH]2)c1,26,-51%,?,-21%,?
CC(NC(=O)NC1CCCCC1)C(c1cccs1)N1CCN(Cc2ccccc2)CC1 (stereo unspecified),7,-19%,·,0%,-2%
Cc1nn(-c2ccccc2)c2sc(C(=O)NC3CC3)cc12,47,29%,?,13µM*,1%
CC(C)S(=O)(=O)c1csc(NC(=O)Nc2cccc([N+](=O)[O-])c2)c1Cl,6,?,·,25µM*,·
COc1cc(/C=C2\CC/C(=C\c3cc(OC)c(O)c(OC)c3)C2=O)cc(OC)c1O,-98*,22µM*,-23%,?,?
COc1ccc2c(c1)c1ncn(Cc3ccco3)c(=O)c1n2C,-81*,-20%,-14%,11µM*,?
COc1ccccc1NC(=O)C1CCN(S(=O)(=O)c2cn(C)cn2)CC1,49,29%,4%[46.1 µM],·,·
COc1cc(OC)c(Nc2nc3ccccc3c3nncn23)cc1Cl,6,-6%,?,·,1%[46.1 µM]
COc1cccc(CNC(=O)c2ccc3c(c2)sc2nc(-c4ccccc4)cn23)c1OC,·,-10%,24%[46.1 µM],·,·
Cc1ccc(/C=C/C(=O)NCCCN2CCN(CCCNC(=O)/C=C/c3ccc(C)cc3)CC2)cc1,-16,-26%,9%,?,?
NC(=O)c1ccccc1NC(=O)CN1CCN(Cc2ccc(Cl)cc2Cl)CC1,?,18µM*,-26%,?,?
Cc1ccc2nc(-c3ccccc3)cn2c1,-66*,1.8µM*,0.32µM*,-9%,0.45µM*
CSc1ccc(CNC(=O)c2cc3c(=O)n(Cc4ccco4)ccc3nc2C)cc1,-28,-19%,?,·,·
CCc1nnc(NC(=O)c2nc(SCc3ccccc3C)ncc2Cl)s1,13,-2%,8%[46.1 µM],·,?
O=C1C2C3C=CC(c4ccccc4)(C2C(=O)N1c1cccc(Cl)c1)C1C(=O)N(c2cccc(Cl)c2)C(=O)C31 (stereo unspecified),-12,-28%,?,10µM*,?
O=C(NC1CCc2ccccc21)C1CCN(S(=O)(=O)c2ccc(Cl)cc2)CC1 (stereo unspecified),-27,-16%,-23%,3%,27%
O=C(c1cc(COc2ccc3ncccc3c2)on1)N1CCCCCC1,-37,-6%,-23%[46.1 µM],?,?
CCOc1ccccc1C(=O)Nc1cc(C(=O)NCCc2ccccc2)ccc1Cl,-10,·,-16%,2.5µM*,5%
COc1ccccc1/C=C/C(=O)c1c2c(c(C)[nH]c1=O)CCCC2,-109*,?,-46%[14.3 µM],·,21µM*
C=CCNc1nc(-c2ccccn2)nnc1-c1ccccc1,-103*,-10%,?,?,?
CC1CN(S(=O)(=O)c2cccc(C(=O)OCc3cc(=O)oc4cc(O)ccc34)c2)CC(C)O1 (stereo unspecified),28,22µM*,?,10µM*!,?
Cc1cc(/C=C(\C#N)c2nc3ccccc3[nH]2)c(C)n1C,74,2%,10µM*,?,?
O=C(COc1ccccc1F)Nc1ccc2nc(SCC(=O)N3CCOCC3)sc2c1,-68*,?,-21%[46.1 µM],·,?
COc1cc(OC)cc(C(=O)Nc2cc(-c3nc4cccnc4s3)ccc2C)c1,-27,-8%,3%[46.1 µM],·,·
SMILES,HCMV inh,FMDV antiviral,LASV entry inh,HCV inhibitor,Marburg entry inh
COc1ccc(C(=O)N[C@H](C(=O)Nc2nc3ccccc3[nH]2)C(C)C)cc1,-86*,14%,?,7.1µM*,?
Cc1noc2ncnc(Sc3ccccc3Cl)c12,-79*,40µM*,?,?,-21%[46.1 µM]
Cc1nc2c(-c3ccc(F)cc3)cnn2c(N)c1-c1ccc(F)cc1,-76*,?,-23%[46.1 µM],?,5µM*
COc1ccc(C(=O)OCc2cc(=O)n3nc(-c4cccs4)sc3n2)cc1,11,-11%,3%[46.1 µM],·,·
Cn1c(=O)n(C)c2cc(N3CCCCC3)c(NC(=O)Nc3ccc(Br)cc3)cc21,-33,-12%,-10%[46.1 µM],·,?
CC(C)c1nc(NCCO)c(C#N)c2c1CCCC2,-66*,?,3%,?,-27%[46.1 µM]
Cc1cccc(-c2nn3c(=O)cc(CN4CCN(S(=O)(=O)c5ccc(Cl)cc5)CC4)nc3s2)c1,18,-24%,4%[46.1 µM],·,·
CCOC(=O)c1sc(NC(=O)c2cccc(S(=O)(=O)N3c4ccccc4CC3C)c2)cc1C (stereo unspecified),13,0%,?,4µM*,?
CN(C)C/C=C(/c1ccc(Br)cc1)c1cccnc1,-2,-10%,-23%,?,7.1µM*
O=C(COc1ccc(-n2ccnc2)cc1)Nc1cccc(Cl)c1,-64*,?,-1%,?,?
CCOc1ccc(-n2c(-c3ccc(OC)cc3)c[n+]3c2CCCCC3)cc1,-99*,?,?,7.9µM*,?
Cn1cc(S(=O)(=O)N2CCCCCC2)cc1C(=O)Nc1ccc(Cl)c(C(F)(F)F)c1,-17,-27%,-5%[46.1 µM],·,·
CCOC(=O)c1ccc(N2C(=O)c3n[nH]c(-c4cccs4)c3C2c2ccc(O)c(OC)c2)cc1 (stereo unspecified),-74*,-28%,?,·,?
Cc1cc(NS(=O)(=O)c2ccc(NC(=O)COc3cc(C)c(Br)cc3C(C)C)cc2)no1,-5,-4%,?,·,8%[46.1 µM]
O=C(Oc1cccc(/C=N/Nc2nc(N3CCOCC3)nc(N3CCOCC3)n2)c1)c1ccco1,125,?,0%,1.1µM*,?
COc1ccc(-c2nc(CSCC(=O)NCc3ccccc3Cl)c(C)o2)cc1OC,-13,?,-28%[46.1 µM],·,-2%[46.1 µM]
Clc1ccc(-c2csc(=Nc3cccnc3)n2CCCn2ccnc2)cc1Cl,-94*,32µM*,?,11µM*,?
Cc1c([N+](=O)[O-])c2ccc(O)cc2n1-c1ccccc1,-68*,-2%,·,?,·
COc1cc(OC)c(NC(=O)NCc2ccc3c(c2)CCN3C(=O)c2ccccc2)cc1Cl,-26,?,-14%[46.1 µM],·,·
CCCN1C(=O)C(=O)c2cc(Cl)ccc21,-86*,0%,·,?,·
CC(=O)Nc1ccc(NC(=O)COc2ccc(Br)cc2C)cc1,-17,-6%,8%,-7%,-26%
COc1ccc(N=c2scc(-c3ccc(OC)cc3)n2CCO)cc1,-74*,-2%,?,6.3µM*,-29%
Cn1nc([N+](=O)[O-])c(C(C#N)c2ccccn2)c(Cl)c1=O (stereo unspecified),-97*,32µM*,·,?,·
COc1ccc(C2C(=O)N(C3CCC(C)CC3)CC(=O)N2C2CCCCC2)cc1OC (stereo unspecified),?,-21%,-1%[46.1 µM],·,·
Cc1ccc2nc(NC(=O)CSc3nccn3Cc3ccc(F)cc3)sc2c1,34,?,19%[46.1 µM],·,·
C=CCOc1ccc(Br)cc1/C=C1/SC(=Nc2ccc(C(=O)O)cc2)NC1=O,-15,2%,·,7%,·
